Results: PubChem BioAssay AID1362 (SRMLSC, 2008)
Among all 190,000 compounds or so, about 4,000 (2.1%) were called active. Rule as the data show it: active = inhibition above about 58%; inactive = the rest, inconclusive results apart; tested in S. cerevisiae. What follows is part of a selection rich in actives, with near analogues and random picks from the rest.

Assay: growth inhibition of WT strain, primary screen, mitochondrial fusion inhibitor project, WT and mutant strains, chemical genetic (AID 1362)
Settings: mitochondrial fusion phenotypic screen, at 10 µM
[1] = WT strain, growth inhibition, stronger effect = higher value

SMILES | inhibition [1] | inhibition (mutant strain inhibition) [%]
CCN1CCN(c2ccc(NC(=O)c3cnccn3)cc2)CC1 | 4.84% (inactive) | 4.5
O=C1COc2ccc(C(=O)COC(=O)C3CC(O)CN3S(=O)(=O)c3ccc(Cl)cc3)cc2N1 (centres undefined) | 7.83% (inactive) | 0.3
CCCCCC(=O)Nc1ccc(C(=O)N/N=C/c2ccc([N+](=O)[O-])cc2)cc1 | -17% (inactive) | 15.9
Fc1ccc(N2CCN(Cc3cnc(Oc4ccc(Br)cc4)s3)CC2)cc1 | 59% (active) | 34
Cc1ccc(CN(Cc2cccnc2)C(=S)Nc2cccc(Cl)c2C)cc1 | 73.9% (active) | 36.3
COC(=O)C1=C(C)NC(=O)/C1=C/c1ccc(CNS(=O)(=O)c2ccc(C)cc2)o1 | -8.5% (inactive) | 0.18
CN(C)c1ccnc2sc(C(=O)c3ccccc3)c(N)c12 | 38.8% (inactive) | 22.2
COC(=O)C1=C(C)N(c2ccc(Br)cc2)C(=O)/C1=C\c1ccco1 | 13.1% (inactive) | 8.54
CCOC(=O)c1cc(-c2ccc(F)cc2)n(CC(=O)NCc2ccccn2)c1C | -1.19% (inactive) | 1.72
Cc1ccc(C)c(Cn2cnc3c(oc4ccccc43)c2=O)c1 | -1.67% (inactive) | -14.3
Clc1ccc(COn2c(-c3ccc(Cl)cc3Cl)nc3ncccc32)cc1 | 73.2% (active) | 48.6
O=C(C(=O)N1CCc2ccccc2C1)c1c[nH]c2ccccc12 | 12.7% (inactive) | -9.54
COc1cccc(CC2(CO)CCCN(Cc3nc(-c4cccs4)oc3C)C2)c1 (centres undefined) | 19.9% (inactive) | 6.17
COc1ccc(-c2ccc(CNCCCN3CCOCC3)o2)cc1Cl | 6.85% (inactive) | 12.6
Cc1nc(SCC(=O)Nc2cc(C)on2)c2c3c(sc2n1)CCCC3 | 21.1% (inactive) | 31.1
COc1ccc(NC(=O)Nc2ccc3nsnc3c2)cc1 | 23.1% (inactive) | -36.8
CC(c1ccco1)N(C(=O)c1ccc(S(=O)(=O)N2CCCCC2)cc1)c1ccccn1 (centres undefined) | 4.63% (inactive) | -4.51
COc1cccc(NC(=S)N(CCc2c(C)[nH]c3ccccc23)Cc2ccco2)c1 | 63.2% (active) | -12.2
O=C(CO/N=C/c1ccc(OC(F)F)cc1)NCc1ccc(F)cc1 | 16.7% (inactive) | 27
CCOC(=O)Cc1csc(SCC(=O)NC(C)C23CC4CC(CC(C4)C2)C3)n1 (centres undefined) | 59.2% (active) | 26.1
Cc1cccc(C)c1NC(=O)Nc1ccccc1-n1ccnc1 | 0.23% (inactive) | 6.61
Cc1ccc(CN(Cc2cccnc2)C(=S)Nc2cc(Cl)ccc2C)cc1 | 65.8% (active) | 29.6

SMILES | inhibition [1] | inhibition (mutant strain inhibition) [%]
COc1ccccc1C(=O)N1CC2(C)CC1CC(C)(C)C2 (centres undefined) | 18.6% (inactive) | 10.1
CS(=O)(=O)N(Cc1ccccc1Cl)c1ccc(C(=O)NCc2cccnc2)cc1 | 1.43% (inactive) | 5.31
Cc1nnc(SCc2cccc(Cl)c2)n(N)c1=O | -3.17% (inactive) | -5.61
S=C(NCc1ccc(Cl)cc1)NC1CCCCC1 | 68% (active) | 50.3
Cc1nn(Cc2ccccc2)c(C)c1C(=O)NCCN1C(=O)S/C(=C\c2ccc(F)cc2)C1=O | 0.77% (inactive) | 0.61
Cc1cc(C#N)c(SCC(N)=O)nc1-c1ccc(F)cc1 | -8.84% (inactive) | 0.95
CC1(c2ccccc2)CC(C)(C)N(C(=O)c2cc([N+](=O)[O-])cc([N+](=O)[O-])c2)c2ccccc21 (centres undefined) | 57% (inactive) | 35.9
CCOC(=O)c1c(CN(C)C)n(-c2ccccc2)c2cc(Br)c(O)cc12 | 9.54% (inactive) | 7.76
CC(=O)NC1C(Oc2ccc(C=O)cc2)OC(COC(C)=O)C(OC(C)=O)C1OC(C)=O (centres undefined) | -6.93% (inactive) | -11.4
COc1ccc(C(=O)N2CC3(C)CC2CC(C)(C)C3)cc1OC (centres undefined) | -9.9% (inactive) | 6.2
Cc1ccc2c(c1)C1CN(C)CCC1N2S(=O)(=O)c1ccc(Oc2ccc([N+](=O)[O-])cc2)cc1 (centres undefined) | 78.9% (active) | 62.2
CCOc1cc(CNn2c(C)nnc2SCC(=O)NC(C)(C)C)ccc1OCC(=O)NC(C)(C)C | -19.6% (inactive) | 0.2
O=Cc1cn(Cc2ccccc2)nc1-c1cccnc1 | -22.6% (inactive) | 3.85
COc1ccc(C(=O)CN(C(=O)c2ccc(Cl)cc2)N2C(=O)c3ccccc3C2=O)cc1 | 6.73% (inactive) | 27.8
COC(=O)c1sc(NC(=O)c2csc3c2CCCC3)nc1C | 16.5% (inactive) | 0.86
CCCc1cc(-c2n[nH]c(=S)n2CC)c2ccccc2n1 | -17.6% (inactive) | -14.6
COc1ccc(-n2cc(CN(C)Cc3n[nH]c(=O)[nH]3)c(-c3cccc(F)c3)n2)cc1 | 7.75% (inactive) | 8.93
Cc1cccc(C)c1NC(=O)C1(C)c2cccc[n+]2CC(=O)N1Cc1cccs1 (centres undefined) | -7.87% (inactive) | 0.75
CNC(=S)N/N=C/c1cn(Cc2ccc(C)cc2)c2ccccc12 | 74.4% (active) | 61.2
CC(C)(C)OC(=O)N/N=C/c1cn(-c2ccccc2)nc1-c1cccnc1 | -8.33% (inactive) | -1.71
CC(C)CC(COCc1ccc(Cl)cc1)N1CCN(C(=O)c2ccc(C(F)(F)F)cc2)CCC1=O (centres undefined) | 35.7% (inactive) | 0.99
O=C(c1ccc2c(c1)OCO2)N1CCN(C(=O)c2ccco2)CC1 | -13.2% (inactive) | -33.3

SMILES | inhibition [1] | inhibition (mutant strain inhibition) [%]
COc1cc(/C=N/O)cc(Br)c1OCc1cccc(Cl)c1 | 91.4% (active) | 76.3
COc1ccc(C2CC(c3cccs3)=NN2C(=O)CSc2nncs2)cc1OC (centres undefined) | -1.36% (inactive) | -8.65
CC(C)c1ccc(OCC(O)Cn2cnc3ccccc32)cc1 (centres undefined) | 95.7% (active) | 0.12
Cc1nnc(SCC(=O)NCc2ccccc2)s1 | 9.71% (inactive) | 1.45
COC(=O)CSc1ccc2nnc(CCNS(=O)(=O)c3ccc(C)cc3)n2n1 | 8.31% (inactive) | 0.44
O=c1[nH]n(-c2cccc(Cl)c2)c2ncccc12 | 3.71% (inactive) | 33.7
CCOC(=O)c1cnc(-n2nc(C)cc2C)nc1-n1nc(C)cc1C | -11.1% (inactive) | -5.08
CCOc1ccc(NC(=O)CCC(=O)n2nc(C)cc2C)cc1 | -6.72% (inactive) | -6.56
CC(=O)Nc1ccc(CN2CCN(Cc3ccc(F)c(F)c3)C(CCO)C2)cc1 (centres undefined) | 1.99% (inactive) | 5.61
CCC1(C)Cc2c(sc3nc(SC)nc(N)c23)CO1 (centres undefined) | -20.9% (inactive) | -10.7
O=c1c2ccccc2[nH]c(=S)n1CCN1CCC(=C(c2ccc(F)cc2)c2ccc(F)cc2)CC1 | 77.9% (active) | 62.2
Cc1ccccc1CC1(CO)CCCN(Cc2ccc3c(c2)OCCO3)C1 (centres undefined) | -4.77% (inactive) | 1.77
COC(=O)Cc1nc2ccccc2[nH]1 | 16.6% (inactive) | 14
Cc1cccc(C)c1NC(=S)N(Cc1cccnc1)Cc1ccccc1Cl | -4.3% (inactive) | -19.8
O=C(Nc1ccc(F)cc1)N1CCCC(c2nc3c(nnn3Cc3ccccc3Cl)c(=O)[nH]2)C1 (centres undefined) | -0.5% (inactive) | 17.4
Cc1cccc(N2CCN(C(=O)c3ccccc3NC(=O)C3CCCCC3C(=O)O)CC2)c1 (centres undefined) | -3.08% (inactive) | -3.64
CCOC(=O)C1=C(CC)Nc2ccccc2N=C1N | -42.2% (inactive) | -18.4
O=C(COC(=O)c1c2c(nc3ccccc13)/C(=C\c1cccs1)CCC2)Nc1ccccc1Cl | 15.8% (inactive) | 3.86
CCCNC(=O)c1ccccc1NC(=O)CSCc1ccc(OC)cc1 | 72.9% (active) | 19.6
COc1ccc(NC(=O)c2nc(-n3nc(C)cc3C)ccc2Cl)cc1Cl | 5.72% (inactive) | -16.9
Cc1nc2ccccc2c2oc(C(=O)NCC3CCCO3)cc12 (centres undefined) | 1.66% (inactive) | -8.79
Cc1cccc(/C=N/NC(=O)CNc2cccc3ccccc23)n1 | 18.4% (inactive) | 3.37

SMILES | inhibition [1] | inhibition (mutant strain inhibition) [%]
CC1CCN(CCC(=O)Nc2ccccc2)CC1 | -7.63% (inactive) | -10
Cc1ccnc(N2CCC(C(=O)NC3CCCCCC3)CC2)n1 | -13.5% (inactive) | -18.9
COc1ccc(F)cc1C(=O)C1CCCN(C(=O)CCc2ccccn2)C1 (centres undefined) | 15.2% (inactive) | -2.96
CCC(=O)c1ccc(OCC(O)Cn2nc(C)c(C(C)=O)c2C)cc1 (centres undefined) | -6.24% (inactive) | -0.7
CC1(C)C2CCC1(C)C(OC(=O)c1ccc(O)cc1)C2 (centres undefined) | 94.2% (active) | 81.9
Cc1nc(NCCN)c(C#N)c2c1COC(C)(C)C2 | 24.4% (inactive) | 10.2
N#Cc1c(N)nc2c(c1N)CC(C(F)(F)F)O2 (centres undefined) | -7.69% (inactive) | 1.1
Clc1ncn(CCOc2ccccc2)c1Cl | -14.3% (inactive) | -12.6
O=C(c1cc(Cl)cc(Cl)c1)N1CCC(=O)N(C(COCc2ccccc2)Cc2ccccc2)CC1 (centres undefined) | 71.4% (active) | 11.6
O=C(CSc1nnc(-c2cccs2)n1Cc1ccccc1)N1CCc2ccccc2C1 | 70.4% (active) | 40.2
O=C(O)/C=C/c1ccc(S(=O)(=O)N2CCCCCC2)cc1 | -9.59% (inactive) | 10.2
Cc1ccc(S(=O)(=O)/N=C(/Nc2ccc3[nH]c(=O)[nH]c3c2)c2ccccc2)cc1 | -20.3% (inactive) | 0.61
Cc1ccc2nc(NCCCNC(=O)c3cnccn3)c(C#N)cc2c1 | 90.6% (active) | -2.29
CC(C)Oc1ccc(Cc2n[nH]c(=S)n2Cc2ccccc2)cc1Cl | 66.9% (active) | 17.8
COc1cc(NS(=O)(=O)c2ccccc2)ccc1-n1nc(C)cc1C | -33.7% (inactive) | 2.02
Cc1ccc(C(=O)O)cc1N1C(=O)CCCC1=O | -14.9% (inactive) | -14.6
Cc1cccc(NC(=O)c2nnn(-c3cccc(C(F)(F)F)c3)c2N)c1 | -4.08% (inactive) | -7.16
CC(C)(C)Cc1nnc(NC(=O)c2cc(-c3ccccc3)nc3ccccc23)s1 | 34.7% (inactive) | 9.7
O=C(CSc1ccc(-c2ccccc2)nn1)NCC1CCCO1 (centres undefined) | -2.54% (inactive) | 0.5
O=C(C1CCN(C2CCN(Cc3cccc4c3OCO4)CC2)CC1)N1CCOCC1 | 5.02% (inactive) | 2.36
CCOC(=O)c1ccc(NC(=S)Nc2cc(C)cc(C)n2)cc1 | 12.9% (inactive) | 22.8
